Like-named read-outs stand apart in the source and are kept apart here.
What was measured:
Parameters in all cases: species or system human, MV4-11 + K-562 + COLO205 + SK-N-BE2 + OVCAR-8
[1] = test system: FRK; conditions: read-out: apparent Kd, n = 1
[2] = test system: MAPKAPK2; conditions: read-out: apparent Kd, n = 1
[3] = test system: ATR; conditions: read-out: apparent Kd; compound concentrations: 100 nM and 1000 nM (sheet 'Samples'), CATDS: 1.4419933534352201E-2; n = 1
[4] = test system: JAK2; conditions: read-out: apparent Kd, n = 1
[5] = test system: FGFR1; conditions: read-out: apparent Kd, n = 1
[6] = test system: NLK; conditions: read-out: apparent Kd; compound concentrations:100 nM and 1000 nM (sheet 'Samples'); n = 1
[7] = test system: ACAD11; conditions: read-out: apparent Kd, n = 1
[8] = test system: JAK1; conditions: read-out: apparent Kd, compound concentrations: 100 nM and 1000 nM (sheet 'Samples'), n = 1
[9] = test system: NQO2; conditions: read-out: apparent Kd, n = 1
[10] = test system: IRAK4; conditions: read-out: apparent Kd, n = 1
[11] = test system: MAP4K1; conditions: read-out: apparent Kd, n = 1
[12] = test system: CDK6; conditions: read-out: apparent Kd, n = 1
[13] = test system: ICK; conditions: read-out: apparent Kd, n = 1
[14] = test system: MAP2K1; conditions: read-out: apparent Kd, n = 1
[15] = test system: T1, DJA1; conditions: read-out: apparent Kd, compound concentrations: 100 nM and 1000 nM (sheet 'Samples'), n = 1
T1 construct: gene DNAJA1

[16] = test system: CDC7; conditions: read-out: apparent Kd, compound concentrations: 100 nM and 1000 nM (sheet 'Samples'), n = 1
[17] = test system: CDK5; conditions: read-out: apparent Kd; compound concentrations: 100 nM and 1000 nM (sheet 'Samples'), CATDS: 6.6467271298615597E-3; n = 1
[18] = test system: PRKCB; conditions: read-out: apparent Kd, n = 1
[19] = compound concentrations:100 nM and 1000 nM (sheet 'Samples')

NCCNS(=O)(=O)c1ccc(-c2ccnc3[nH]ccc23)cc1 [GSK977617A]
potency estimated from few doses [1, 19]: 0.832 µM

Cc1cccc2c(-c3ccncn3)c(-c3ccc(F)cc3)nn12 [GW515532X]
potency estimated from few doses ([2]; compound concentrations: 100 nM and 1000 nM (sheet 'Samples'), CATDS: 0.245203674473806): 1.4 µM

Clc1cc(Cl)cc(Nc2ccnc(Nc3cc(Cl)cc(Cl)c3)n2)c1 [GSK175726A]
potency estimated from few doses [3]: 0.267 µM | potency estimated from few doses ([1]; compound concentrations: 100 nM and 1000 nM (sheet 'Samples'), CATDS: 1.3675373024535401E-2): 0.305 µM | potency estimated from few doses ([4]; compound concentrations: 100 nM and 1000 nM (sheet 'Samples'), CATDS: 2.01521439750539E-2): 0.131 µM

CCn1c(-c2nonc2N)nc2c(C#CCN)ncc(OCCCN)c21.O=C(O)C(F)(F)F [GSK561866B]
potency estimated from few doses ([4]; compound concentrations: 100 nM and 1000 nM (sheet 'Samples'), CATDS: 0.29802313015986498): 0.0129 µM

CC(C)N1CCC(n2cnc(-c3ccc(F)cc3)c2-c2ccnc(N)n2)CC1 [SB-223132]
potency estimated from few doses [5, 19]: 2.19 µM | potency estimated from few doses [2, 19]: 0.00702 µM | potency estimated from few doses [6]: 0.195 µM

O=C1N=C(NCCc2ccc(Cl)cc2)S/C1=C\c1ccc2ncccc2c1 [RO4498479-000]
potency estimated from few doses ([7]; compound concentrations: 100 nM and 1000 nM (sheet 'Samples'), CATDS: 8.46933106207029E-3): 0.852 µM | potency estimated from few doses ([5]; compound concentrations: 100 nM and 1000 nM (sheet 'Samples'), CATDS: 8.1769993071202692E-3): 0.946 µM | potency estimated from few doses ([1]; compound concentrations: 100 nM and 1000 nM (sheet 'Samples'), CATDS: 1.0205973298365501E-2): 0.53 µM | potency estimated from few doses ([8]; CATDS: 7.5180270628035497E-3): 1.24 µM

CN(c1ccc(NC(=O)N2CCN(CCCN3CCOCC3)CC2)cc1)c1ccnc(Nc2ccc(CS(C)(=O)=O)cc2)n1.Cl [GW830899A]
potency estimated from few doses ([7]; compound concentrations: 100 nM and 1000 nM (sheet 'Samples'), CATDS: 1.8100646511475499E-2): 2.06 µM | potency estimated from few doses ([9]; compound concentrations: 100 nM and 1000 nM (sheet 'Samples'), CATDS: 3.2370847772948297E-2): 0.552 µM

Cl.Nc1c(C(=O)c2cccc(C#CCN3CCCCC3)c2)cnn1-c1ccc(F)cc1 [RO1154461-001]
potency estimated from few doses ([5]; compound concentrations: 100 nM and 1000 nM (sheet 'Samples'), CATDS: 1.0359283946495801E-2): 1.68 µM | potency estimated from few doses ([1]; compound concentrations: 100 nM and 1000 nM (sheet 'Samples'), CATDS: 1.2851217136808301E-2): 0.829 µM | potency estimated from few doses ([8]; CATDS: 1.11252993768114E-2): 1.29 µM | potency estimated from few doses ([4]; compound concentrations: 100 nM and 1000 nM (sheet 'Samples'), CATDS: 2.2434778262680002E-2): 0.24 µM

CNC(=O)c1ccccc1Nc1nc(Nc2ccc(N3CCOCC3)cc2)ncc1Cl.Cl [GSK1576028A]
potency estimated from few doses [5, 19]: 0.844 µM | potency estimated from few doses [10, 19]: 0.593 µM | potency estimated from few doses [11, 19]: 0.387 µM

CN(C)CC(O)COc1ccc(Nc2nccc(-c3cnn4nc(N5CCOCC5)ccc34)n2)cc1 (stereo not drawn) [GW767488X]
potency estimated from few doses [12, 19]: 1.05 µM | potency estimated from few doses [13, 19]: 1.72 µM | potency estimated from few doses [10, 19]: 1.63 µM | potency estimated from few doses [6]: 2.18 µM | potency estimated from few doses [9, 19]: 1.23 µM

COC(=O)c1cccc(NC(=O)NC2CCN(c3ccnc(Nc4cc(OC)c(OC)c(OC)c4)n3)C2)c1 (stereo not drawn) [GSK1379767A]
potency estimated from few doses ([14]; compound concentrations: 100 nM and 1000 nM (sheet 'Samples'), CATDS: 9.4958067467462701E-2): 2.01 µM

CCN(CC)Cc1ccc(Nc2nccc(-c3cnn4ncccc34)n2)cc1 [GW780056X]
potency estimated from few doses ([12]; compound concentrations: 100 nM and 1000 nM (sheet 'Samples'), CATDS: 6.8164228175802102E-2): 0.0832 µM | potency estimated from few doses ([13]; compound concentrations: 100 nM and 1000 nM (sheet 'Samples'), CATDS: 2.9886591978346599E-2): 0.433 µM | potency estimated from few doses ([9]; compound concentrations: 100 nM and 1000 nM (sheet 'Samples'), CATDS: 3.67642918881117E-2): 0.274 µM

Cc1ccccc1C1=C(c2cn(C)c3ccccc23)C(=O)NC1=O [RO0317612-000]
potency estimated from few doses ([15]; CATDS: 0.15228633777300399): 0.952 µM

Cl.Cl.NC(CNC(=O)c1cc(Br)c(-c2ccnc3[nH]ccc23)s1)c1ccccc1.NC(CNC(=O)c1cc(Br)c(-c2ccnc3[nH]ccc23)s1)c1ccccc1 (stereo not drawn) [GSK1322949A]
potency estimated from few doses ([13]; compound concentrations: 100 nM and 1000 nM (sheet 'Samples'), CATDS: 2.9774635875568601E-2): 1.23 µM

Cc1cc(-c2ccnc(Nc3cccc(C#N)c3)n2)cc(C)c1O [GSK1440913A]
potency estimated from few doses ([7]; compound concentrations: 100 nM and 1000 nM (sheet 'Samples'), CATDS: 0.11808512095338899): 0.425 µM

CS(=O)(=O)CCn1c(=O)c(Oc2ccc(F)cc2F)cc2cnc(NC3CCOCC3)nc21 [RO5027956-000]
potency estimated from few doses [7, 19]: 1.69 µM | potency estimated from few doses [4, 19]: 0.0656 µM | potency estimated from few doses [2, 19]: 0.0159 µM | potency estimated from few doses [6]: 0.0559 µM

O=C(O)C(F)(F)F.O=C(O)C(F)(F)F.O=c1[nH]ccc2nc(N[C@@H]3CCCNC3)nc(Nc3ccc(S(=O)(=O)N4CCOCC4)cc3)c12.O=c1[nH]ccc2nc(N[C@@H]3CCCNC3)nc(Nc3ccc(S(=O)(=O)N4CCOCC4)cc3)c12 [GSK2177277A]
potency estimated from few doses ([16]; CATDS: 4.24338957308735E-2): 0.0146 µM | potency estimated from few doses [17]: 1.28 µM | potency estimated from few doses ([15]; CATDS: 6.2286028327955796E-3): 1.85 µM | potency estimated from few doses ([4]; compound concentrations: 100 nM and 1000 nM (sheet 'Samples'), CATDS: 4.8200913683498499E-2): 0.0121 µM | potency estimated from few doses ([11]; compound concentrations: 100 nM and 1000 nM (sheet 'Samples'), CATDS: 2.52445457055663E-2): 0.0341 µM | potency estimated from few doses ([18]; compound concentrations: 100 nM and 1000 nM (sheet 'Samples'), CATDS: 6.2704651327109501E-3): 1.77 µM

CCn1c(-c2nonc2N)nc2c(C#CC(C)(C)O)nc(O[C@@H](CN)c3ccccc3)cc21.O=C(O)C(F)(F)F [GSK1007102B]
potency estimated from few doses [18, 19]: 0.111 µM

COc1ccc(-c2cc3c(N)ncnc3o2)cc1 [GW642138X]
potency estimated from few doses ([12]; compound concentrations: 100 nM and 1000 nM (sheet 'Samples'), CATDS: 0.103985986158265): 1.7 µM | potency estimated from few doses ([10]; compound concentrations: 100 nM and 1000 nM (sheet 'Samples'), CATDS: 9.7145824911744297E-2): 1.95 µM

O=C1N=C(NCc2cccs2)O/C1=C\c1ccc2ncccc2c1 [RO4624208-000]
potency estimated from few doses ([16]; CATDS: 4.51819013017992E-2): 2.1 µM

CN(C)CCNC(=O)Nc1ccc(N(C)c2ccnc(Nc3ccc(CS(C)(=O)=O)cc3)n2)cc1.Cl [GW830900A]
potency estimated from few doses [4, 19]: 1.05 µM

CS(=O)(=O)Nc1ccc(-c2ccnc3[nH]ccc23)cc1 [GSK993273A]
potency estimated from few doses [7, 19]: 1.04 µM | potency estimated from few doses [14, 19]: 1.72 µM

Source: PMC11062922 (Nature Chemical Biology, 2023)
